Cell viability data for 49 molecules are collected here from the supplement of paper PMC10600219.

Where a name gives a salt, the structure may show the parent alone. Over roughly 2,800 compounds, “cell viability relative to vehicle” has its median near 0.98; the lowest 2% begin near 0.45. The list comes from a sample in which the lowest values are over-represented; it also holds similar structures and randomly drawn compounds.

The assay deals with NCI-H2228 alectinib-DTP. Kind of assay: cell viability relative to vehicle (fraction of vehicle); NCI-H2228 is an ALK-positive lung cancer line and DTP means drug-tolerant persister; higher = less growth inhibition. The following applies: 100 nM; treatment time 6 days. Put shortly:
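Values give cell viability as a fraction of vehicle-treated cells. Parental and drug-tolerant persister NCI-H2228 cells (persisters made with 1000 nM of a targeted drug for 13 days) were exposed in 384-well plates to the 3114-agent TargetMol anti-cancer compound library at 100 nM, with DMSO as vehicle. ATP was then read after 6 days by the CellTiter-Glo 3D Cell Viability Assay.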
`CC(C)C[C@H](NC(=O)[C@H](Cc1ccccc1)NC(=O)c1cnccn1)B(O)O` [Bortezomib] came in with a cell viability of 0.145.

`CC(C)C[C@H](NC(=O)[C@@H](O)[C@H](N)Cc1ccccc1)C(=O)O` [Bestatin hydrochloride] returned a cell viability of 1.12.

Regarding `CNC(=O)[C@H](Cc1ccccc1)NC(=O)[C@H](CC(C)C)[C@H](CSc1cccs1)C(=O)NO` [Batimastat], the cell viability turned out to be 1.15.

`CC(C)C[C@H](NC(=O)[C@@H](O)[C@H](N)Cc1ccccc1)C(=O)O` [Ubenimex] yielded a cell viability of 1.05.

The molecule `CC(C)C[C@H](NC(=O)[C@@H](NC(=O)c1cccc(-c2ccccc2)n1)[C@@H](C)O)B(O)O` [Delanzomib] returned a cell viability of 0.301.

With `CC(C(=O)Nc1cccc(/N=C/c2c(O)ccc3ccccc23)c1)c1ccccc1` (centres undefined) [Salermide], the cell viability stood at 0.89.

`O=C(Nc1ccc(C(O)(C(F)(F)F)C(F)(F)F)cc1)c1ccccc1Cl` had a cell viability of 0.929.

Regarding `Cn1cc(-c2cnn3c(N)c(Br)c([C@H]4CCCNC4)nc23)cn1`, the cell viability amounted to 0.907.

`C/C(=C1/C(=O)Nc2ccc(NC(N)=O)cc21)c1ccc[nH]1` yielded a cell viability of 1.02.

With `CCN(CC)CCOc1ccc(Nc2nc(-c3ccccc3NC(=O)CCN3CCN(C)CC3)nc3ccccc23)cc1`, the cell viability was 1.16.

Regarding `CCN(CC)CCOc1ccc(Nc2ncc3cc(-c4c(Cl)cccc4Cl)c(=O)n(C)c3n2)cc1`, the cell viability was determined as 0.445.

Regarding `CSc1cccc(Nc2ncc3cc(-c4c(Cl)cccc4Cl)c(=O)n(C)c3n2)c1`, the cell viability was 0.665.

In the case of `N#Cc1cc2cc(CN3CCC(Nc4ncnc5sc(CC(F)(F)F)cc45)CC3)ccc2[nH]1`, the cell viability worked out at 1.04.

`COc1ccc(-c2nc(-c3cc(C(F)(F)F)cc(C(F)(F)F)c3)n(Cc3ccc(C(N)=O)cc3)c2-c2ccc(OC)cc2)cc1` [Apoptozole] registered a cell viability of 0.817.

In turn, `COc1c(OCCCN2CCOCC2)ccc2c1N=C(NC(=O)c1cnc(N)nc1)N1CCN=C21` [Copanlisib] registered a cell viability of 0.38.

For the molecule `COc1cc2ncnc(Nc3ccc(F)c(Cl)c3)c2cc1OCCCN1CCOCC1` [Gefitinib], the cell viability came out at 0.881.

`COc1cc2c(Oc3ccc(NC(=O)C4(C(=O)Nc5ccc(F)cc5)CC4)cc3F)ccnc2cc1OCCCN1CCOCC1` [Foretinib] displayed a cell viability of 0.882.

As for `Cc1cc(C)c(S(=O)(=O)N(CCc2cccc(Br)c2)Cc2ccc(-c3cccc(S(C)(=O)=O)c3)cc2)c(C)c1`, the cell viability turned out to be 1.12.

For `N#C/C(=C/c1ccc(O)c(O)c1)C(=O)N1CCc2ccccc21` [Tyrphostin AG 528], the cell viability amounted to 1.03.

`COc1ccc(C=C(C#N)c2cccnc2)cc1OC` came in with a cell viability of 0.956.

As for `COc1ccc2c3n(c(=NC(=O)c4cccnc4)nc2c1OC)CCN3`, the cell viability is 0.447.

`CCc1nc2c(C)cc(N3CCN(CC(=O)N4CC(O)C4)CC3)cn2c1N(C)c1nc(-c2ccc(F)cc2)c(C#N)s1` returned a cell viability of 1.02.

The molecule `CN1CCN(Cc2ccc(Nc3ncc(Cl)c(Nc4ccccc4S(=O)(=O)N(C)C)n3)cc2)CC1` showed a cell viability of 0.122.

In the case of `CNS(=O)(=O)c1ccccc1Nc1nc(Nc2ccc(N3CCN(C)CC3)cc2OC)ncc1Cl` [ALK inhibitor 2], the cell viability was found to be 1.

In turn, `COc1cc(N2CCC(N3CCN(C)CC3)CC2)ccc1Nc1ncc(Cl)c(Nc2ccccc2S(=O)(=O)C(C)C)n1` displayed a cell viability of 0.942.

Molecule `CC/C(=C(/c1ccc(O)cc1)c1ccc(OCCNC)cc1)c1ccccc1` [Endoxifen E-isomer hydrochloride] gave a cell viability of 1.12.

Molecule `CN1C(N)=N[C@](C)(c2cc(NC(=O)c3ccc(F)cn3)ccc2F)CS1(=O)=O` [Verubecestat] yielded a cell viability of 0.969.

Turning to `CN1CCc2c(c3ccccc3n2Cc2ccc(C(=O)NO)cc2)C1` [Tubastatin A HCl], the cell viability is 0.892.

In turn, `Cn1cc(C[C@@H](N)C(=O)O)c2ccccc21` [Indoximod] came in with a cell viability of 1.14.

As for `Cn1cc(CNCC2CCN(c3ncc(C(=O)NO)cn3)CC2)c2ccccc21` [Quisinostat], the cell viability worked out at 0.358.

With `CC(=O)OCC1=CO[C@@H](OC(=O)CC(C)C)[C@H]2C1=C[C@H](OC(=O)CC(C)(C)OC(C)=O)[C@]21CO1` [Acevaltrate], the cell viability is 1.13.

`Cc1cc([N+](=O)[O-])c(NS(=O)(=O)c2cccc(C(=O)O)c2)cc1-c1cccnc1` [Alofanib]: the cell viability was 0.978.

`O=P(O)(O)O[C@H]1[C@H](OP(=O)(O)O)[C@@H](OP(=O)(O)O)[C@H](OP(=O)(O)O)[C@@H](OP(=O)(O)O)[C@H]1OP(=O)(O)O` [Phytic acid] displayed a cell viability of 1.13.

`COC(=O)Nc1ccc(-c2nc(N3CCOCC3)c3cnn(C4CCN(C(=O)OC)CC4)c3n2)cc1` had a cell viability of 0.855.

As to `CCNC(=O)Nc1ccc(-c2nc(N3CCOC[C@@H]3C)c3c(n2)C(C)(C)S(=O)(=O)C3)cc1`, the cell viability was determined as 0.508.

Consider `CN(C)C1CCN(C(=O)c2ccc(NC(=O)Nc3ccc(-c4nc(N5CCOCC5)nc(N5CCOCC5)n4)cc3)cc2)CC1` [Gedatolisib], for which the cell viability is 0.385.

As for `O=C(Nc1ncc([N+](=O)[O-])s1)c1ccccc1O` [Tizoxanide], the cell viability turned out to be 0.88.

Regarding `COC(=O)C[C@](O)(CCCC(C)(C)O)C(=O)O[C@@H]1C(OC)=C[C@]23CCCN2CCc2cc4c(cc2[C@H]13)OCO4` [Homoharringtonine], the cell viability is 0.2.

The molecule `O=C(O)COc1ccc(Br)cc1/C=C1\SC(=S)N(Cc2cccnc2)C1=O` [Skp2 Inhibitor C1] yielded a cell viability of 1.08.

As to `CC(C)=CCc1cc2c(cc1O)O[C@H](c1ccc(O)cc1)CC2=O` [Bavachin], the cell viability turned out to be 1.01.

Take `CC(C)(C)c1cc(NC(=O)Nc2ccc(Oc3ccnc4[nH]c(=O)cnc34)cc2F)n(-c2ccccc2)n1`: the cell viability worked out at 1.12.

Molecule `Nc1ccc(/C=C/C(=O)NCc2cc3cc(-c4ccc(C(=O)N5CCC(F)(F)CC5)cc4)cc(-c4ccc(F)cc4)c3o2)cn1` returned a cell viability of 1.25.

Turning to `Nc1cc(F)ccc1NC(=O)c1ccc(CNC(=O)/C=C/c2cccnc2)cc1` [Chidamide], the cell viability came out at 0.775.

`O=C(/C=C/c1cccnc1)NCCCCC1CCN(C(=O)c2ccccc2)CC1` came in with a cell viability of 0.452.

`c1ccc(-c2oc3ncnc(NC[C@@H]4CCCO4)c3c2-c2ccccc2)cc1`: the cell viability came to 1.06.

As for `COC1=CC(=O)c2ccccc2C1=O` [2-Methoxynaphthoquinone], the cell viability stood at 1.06.

As for `CCn1c(=O)c(-c2cc[nH]n2)cc2c(C)nc(N)nc21` [Voxtalisib], the cell viability came to 0.86.

Molecule `COc1cccc(-c2cc(F)ccc2[C@H]2Cc3nc(N)nc(C)c3C(=O)N2)n1` gave a cell viability of 0.502.

With `COc1ccc(-c2cc3c(C)nc(N)nc3n([C@H]3CC[C@H](OCCO)CC3)c2=O)cn1`, the cell viability came out at 0.398.
